The record followed here is PubChem BioAssay AID1259336 (Sattelle Laboratory, UCL Respiratory, Division of Medicine, …, 2017).

A number with no mark means an inactive call. Cut-off read from the data, not from the text of the source: active = log2 fold change growth below about -1.8; inactive = the rest.

The experiment can be described thus: anthelmintic activity against nematode growth – whole organism, log2 fold change (AID 1259336).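 Note: growth scored by imaging after five days at 20 °C.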 Particulars: C. elegans growth, anthelmintic screen; active compounds read low.
As for `FC(F)(F)c1cccc(-c2nc3c(NCc4ccncc4)nccc3[nH]2)c1`, the log2 fold change growth is 0.0714.
For `CC(C)(C)OC(=O)N1CCN(c2cc(-c3ccc(Oc4ccccc4)cc3)[nH]n2)CC1`, the log2 fold change growth was -0.56.
On to `COc1cc(NC(=O)Cc2nn(C)c(=O)c3ccccc23)ccc1Cl`, for which the log2 fold change growth is 0.419.
For `CC(C)(C)n1nc(-c2ccccc2)c2c(N)ncnc21`, the log2 fold change growth is -0.162.
As for `Cc1ccc2oc(-c3cc(NC(=O)Cc4ccccc4)ccc3Cl)nc2c1`, the log2 fold change growth was 0.272.
Take `O=C(c1cc2ccccc2o1)N1CCN(Cc2ccc3c(c2)OCO3)CC1`: the log2 fold change growth was 0.212.
In the case of `CC(C)=CCC/C(C)=C\CNCCNC1C2CC3CC(C2)CC1C3` (stereo not given), the log2 fold change growth is 0.423.
For `COc1ccc2nccc(NC(=O)C3CCN(CCc4ccc(Cl)cc4)CC3)c2n1` the value was 0.423; for `O=C(NCc1ccoc1)N1CCN(Cc2ccc3c(c2)OCO3)CC1`, 0.212.
As for `Cc1cnc(CCNC(=O)c2cc(-c3ccc(Cl)cc3)cs2)[nH]1`, the log2 fold change growth is -0.147.
For `Brc1c(-c2ccc3c(c2)OCO3)nc2ncccn12` the value was 0.0304.
With `CCCn1nnc(NC(=O)COc2ccc(C3CCCCC3)cc2)n1`, the log2 fold change growth is 0.0714.
As to `O=C(NCCN1CCCC1)c1cc(NCCCCN2CCC(F)(F)CC2)nc2ccc(Cl)cc12`, the log2 fold change growth was 0.489.
Take `O=C(Nc1ccc(N2CCNCC2)nc1)c1oc(-c2ccccc2)nc1C(F)(F)F`: the log2 fold change growth was -0.164.
As to `O=C(C1CCN(c2cc(-n3cccc3)ncn2)CC1)N1CCc2ccccc2C1`, the log2 fold change growth is -0.11.
